# Bioassay records: PubChem BioAssay, National Center for Advancing Translational Sciences (NCATS)
# CtBP-E1A inh = CtBP/E1A binding inhibition. AID 651724. activity change, % (concentration not given with the values). 340,000 compounds, 0.49% hits. AlphaScreen GST-E1A/His-CtBP binding, 1536-well; hits give low values; in the data active means activity change below about -65%; inconclusive means mostly about -30% to -63%; further: on the % scale 0 is the no-effect control and ±100 the full control effect
#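 GST-E1A and His-tagged CtBP (125 nM each as 5X stock) were preincubated with pin-transferred compound for 2 h at 37 °C in the dark, then glutathione donor and nickel acceptor beads were added for 1 h before AlphaScreen reading.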
# p53 reactivator = restores transcriptional activity of mutant p53; Potency, µM (doses to about 92.2 µM), without a hit: at the top dose activity change, positive = activation, actives largely listed as activators; 320,000 compounds, 0.063% hits; H1299 p53-A138V BP100-luciferase reporter, luminescence, 24 h; further: potency means the concentration at half of the fitted maximal effect; % of control where 0% means no effect; nearly all actives have a fitted effect of over 45% in size
#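 H1299 (p53-null), stable ts p53-A138V + BP100-Luc; 1000 cells/well, Opti-MEM/10% FBS; cpd 4 pt, 1:5; 24 h, 37 deg C, 5% CO2; detection reagent 10 min RT; luminescence.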
# VP16 counter = counter-screen for ROR gamma inhibitors: Gal4-VP16 reporter; Drosophila S2 Gal4-VP16 UAS-luciferase, luminescence, 20 h; Potency, µM (series often up to 53.6 µM), for the others: at the top dose activity, negative = inhibition, actives largely listed as inhibitors; 310,000 compounds, 3.5% hits; AID 2546;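 further: Gal4-VP16 expression switched on by copper sulfate through the metallothionein promoter; potency means the concentration at half of the fitted maximal effect; on the % scale 0 is the no-effect control and ±100 the full control effect; nearly all actives have a fitted effect of over 50% in size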
# RORgamma inh = ROR gamma (mouse) transcription inhibition; AID 2551; 310,000 compounds, 5.4% hits; P51450; Potency, µM (doses to about 53.6 µM), for inactives: top-dose activity change, negative = inhibition, actives largely listed as inhibitors; Drosophila S2 Gal4-RORgamma UAS-luciferase reporter, 20 h; further: potency means the concentration at half of the fitted maximal effect; on the % scale 0 is the no-effect control and ±100 the full control effect; nearly all actives have a fitted effect of over 60% in size
# Target sequence (P51450 whole entry, looked up, the tested form may be a part): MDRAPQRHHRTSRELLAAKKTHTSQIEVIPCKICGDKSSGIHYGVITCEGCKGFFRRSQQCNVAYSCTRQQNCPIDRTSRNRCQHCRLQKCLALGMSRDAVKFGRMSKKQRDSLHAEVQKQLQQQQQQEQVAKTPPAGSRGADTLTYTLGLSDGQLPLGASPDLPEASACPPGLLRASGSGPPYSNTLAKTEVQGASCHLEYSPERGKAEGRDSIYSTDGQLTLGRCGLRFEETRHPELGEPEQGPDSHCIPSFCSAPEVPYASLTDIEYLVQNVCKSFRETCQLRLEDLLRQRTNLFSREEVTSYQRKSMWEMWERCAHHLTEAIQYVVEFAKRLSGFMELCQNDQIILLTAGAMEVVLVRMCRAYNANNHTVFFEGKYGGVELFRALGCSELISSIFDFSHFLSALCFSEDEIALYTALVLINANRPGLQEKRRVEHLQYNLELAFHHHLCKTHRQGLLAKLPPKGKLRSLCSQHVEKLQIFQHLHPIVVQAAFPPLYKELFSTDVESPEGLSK
#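 Drosophila S2 cells stably expressing Gal4-DBD/mouse RORγ fusion under metallothionein promoter plus UAS-luciferase; compound 1 h, then 700 uM CuSO4 induction for 20 h at ambient temperature; inhibition read as reduced luminescence.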
# Six1-Eya2 blk = Six1/Eya2 interaction inhibition | 360,000 compounds, 0.56% hits | Q15475+O00167 | AlphaScreen GST-Six1/His-Eya2 binding, biochemical; hits give low values | activity change, % (no concentration beside the values); in the data active means activity change below about -65%; inconclusive means mostly about -30% to -63%; further: on the % scale 0 is the no-effect control and ±100 the full control effect
#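 Homogeneous AlphaScreen proximity assay pairing GST-Six1 with His-tagged Eya2 (added as 5X mix: 250 nM and 500 nM) in 50 mM Tris pH 8.0, 300 mM NaCl, 1 mM TCEP. Glutathione donor and nickel acceptor beads; 1 h, 37 °C, dark.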
# * marks the source's active call; other numbers are inactive results; ? = inconclusive; / = not tested or not shown; [ ] = dose if it differs, or a comment. This is a sample that favours compounds with a hit; in the whole collection about 5.4% have one here. Unless noted, the call rests on the fitted dose curve; in most records, active means well fitted curve in the direction sought with a large enough effect; inconclusive means small, poorly fitted or top-dose-only effect, or another doubt; inactive means no such curve, though single readings can be large; an effect the other way counts as inactive or inconclusive.
SMILES,CtBP-E1A inh,p53 reactivator,VP16 counter,RORgamma inh,Six1-Eya2 blk
Cc1cc(C(=O)NNC(=S)NC(C)c2ccccc2)c2ccccc2n1 (configuration not stated),-1,14%,-27%,5µM*,1
Cn1c(=O)c2c(nc(CN3CCN(Cc4ccccc4)CC3)n2CCN2CCOCC2)n(C)c1=O,1,-5%,2%,1.6µM*,-1
Cc1cc(OCC(=O)Nc2ccc3oc(-c4ccncc4)nc3c2)ccc1Cl,9,/,17%,-1%,3
CCc1ccc(NC(=O)CSc2nc3nc(C)cc(C)n3n2)cc1,-16,-10%,1.1µM*,36%,-1
O=C(c1cnccn1)N1CCC2(CC1)CN(Cc1cc(C(F)(F)F)cc(C(F)(F)F)c1)C2,/,/,0%,6%,/
Cc1ccc(CSc2nnc(SCC(=O)N/N=C/c3c[nH]c4ccccc34)s2)cc1,19,-2%,?,-37%,-5
Cc1cccc(Sc2ccc([N+](=O)[O-])cc2[N+](=O)[O-])n1,6,-31%,-26%,-36%,-2
CO/N=C1/c2cc(OC)ccc2O[C@@H](c2cccc(OC)c2)[C@H]1O,/,/,-24%[10 µM],?,/
COc1cc(/C=C/C(=O)OCC(=O)c2ccc3c(c2)NC(=O)CO3)ccc1OC(F)F,-12,21%,/,/,-10
COc1ccc(CC(N)c2csc(Nc3cnccn3)n2)cc1 (configuration not stated),-75*,/,/,/,?
COc1ccc(CCNc2cc(=O)[nH]c(N)n2)cc1,-80*,2%,-1%,26%,-69*
Fc1ccccc1NC(=S)NCc1ccc2c(c1)OCO2,0,-1%,-16%,?,2
O=C(Nc1ccc2nc3n(c(=O)c2c1)CCCCC3)c1cc([N+](=O)[O-])ccc1F,?,-26%,-7%,16%,-12
C(=N\Nc1nn2cnnc2c2ccccc12)/c1ccco1,-3,6%,-17%,-9%,-72*
Cc1cc(SC#N)cc(C)c1NC(=O)CCl,-17,-30%,5µM*,3.5µM*,-20
Cc1cccc2c(-c3ccccc3)cc(=O)[nH]c12,6,-3%,-7%,10%,-1
O=S1(=O)N[C@@H](Cc2ccccc2)COc2cc(N3CCC[C@@H]3CO)ccc21,0,/,/,/,1
CC1CCCCN1S(=O)(=O)c1ccc(C(=O)Nc2nnc(C3=COCCO3)o2)cc1 (configuration not stated),-17,-8%,1.3µM*,0.89µM*,0
O=C(Nc1nnc(C2=COCCO2)o1)c1ccc([N+](=O)[O-])cc1,0,-5%,0.89µM*,1.1µM*,14
COc1cc(/C=C(\C#N)C(=O)Nc2nnc(C(F)(F)F)s2)ccc1OCc1ccc(C(F)(F)F)cc1C(F)(F)F,/,/,-9%,11%,/
CCOc1ccc(-c2cc(CCCC(=O)Nc3cccc(OC)c3)no2)cc1,-4,-1%,?,0.13µM*,0
COC(=O)c1cn(-c2nc3ccccc3s2)nn1,-1,/,/,/,1
CN1CC(c2ccccn2)C2(SC(=S)N(Cc3ccccc3)C2=O)C12C(=O)Nc1ccccc12 (configuration not stated),-76*,-2%,?,?,-76*
COc1ccc(CCNC(=S)Nc2cccc3ccccc23)cc1,-18,4%,11µM*,5µM*,-14
Fc1ccc(-c2nnc(Cc3ccc(Cl)cc3)o2)cc1,2,8%,9%,33%,13
SMILES,CtBP-E1A inh,p53 reactivator,VP16 counter,RORgamma inh,Six1-Eya2 blk
CC(C)(C)c1cc2nc(NCc3cccc(Cl)c3)ccn2n1,1,/,/,/,7
Oc1[nH]c2ccccc2c1N=Nc1nc2ccccc2s1,-7,?,-24%,?,-1
Oc1[nH]c2ccccc2c1N=Nc1ccccc1,-8,28µM*,3%,6%,-11
Cc1ccc(/C=N/Nc2cccc3cccnc23)c(O)c1,-2,?,?,10µM*,-1
CC(C)c1ccc(C(N)=S)cc1,/,-2%,18µM*,4µM*,-8
CC1(C)C(=O)N(c2ccccc2Cl)C(=O)c2ccccc21,10,1%,8%,-10%,3
CC1CCN(S(=O)(=O)c2nnc(NC(=O)c3cccc([N+](=O)[O-])c3)s2)CC1,2,12%,1%,7%,-6
NC(=O)Cc1ncc(C(F)(F)F)cc1Cl,-10,-2%,-13%,-4%,8
CCOc1ccccc1C(=O)N/N=C/c1c[nH]c2ccccc12,-8,2%,?,16µM*,-5
Cc1ccccc1OCC(=O)Nc1sc(C(=O)Nc2cccc(C)c2C)c(C)c1C#N,1,3%,-4%,-6%,6
O=C(Oc1ccc(Cl)c2cccnc12)N1CCCCC1,2,?,7%,11%,-1
COc1cccc(C(=O)NC(=S)Nc2ccc(N(C)C)cc2)c1,?,?,?,3.5µM*,?
COCCn1c(SCC(=O)NC(=O)NC2CCCC2)nc2ccccc2c1=O,0,-8%,/,/,18
NC(=S)N=Nc1c(O)n(Cc2ccc(Br)cc2)c2ccccc12,-6,-1%,0.89µM*,0.79µM*,-8
Cc1cnc(CNc2ncnc3ccc(-c4cccc(C#N)c4)cc23)cn1,/,/,-18%,10%,/
Cc1ccc(N2C(=O)c3ccccc3C2O)nc1 (configuration not stated),/,-7%,?,7.1µM*,/
CCCCN(C)CCOc1ccccc1OCC,7,3%,-11%,-11%,1
COc1ccccc1-c1nnc(NC(=O)c2ccc(S(=O)(=O)N(C)Cc3ccccc3)cc2)o1,-22,-1%,0.0028µM*,0.32µM*,-15
Cc1ccc(Nc2nc(Nc3ccc(C)cc3)nc(SC3=NCCS3)n2)cc1,-21,8%,5.6µM*,2.5µM*,-23
COc1ccc(C(=O)NC(=S)Nc2ccccc2F)cc1,6,?,11µM*,4.5µM*,7
CC1CCN(C(=O)/C(=C\c2cccs2)NC(=O)c2ccccc2)CC1,0,0%,18µM*,2.8µM*,7
Cc1[nH]n(-c2ccc(Br)cc2)c(=O)c1/C=N/NC(=O)c1ccccc1,/,-13%,0.13µM*,0.28µM*,-11
COc1ccc([C@H]2CC(=O)C[C@@H](CCn3cc(CCc4ccccc4)nn3)O2)cc1,-3,/,/,/,4
O=C(Nc1ccc(S(=O)(=O)N2CCOCC2)cc1)c1ccc(S(=O)(=O)N2CCOCC2)cc1,-2,8%,-8%,10%,23
O=C(Nc1nc(=O)c2ccccc2s1)c1ccc(F)cc1,46,?,2.8µM*,7.1µM*,0
SMILES,CtBP-E1A inh,p53 reactivator,VP16 counter,RORgamma inh,Six1-Eya2 blk
COC(=O)CCCNC(=O)c1ccc2[nH]c(C)c(C)c2c1,-20,1%,6%,21%,-7
COc1ccc(CCCC(=O)Nc2ccccc2F)cc1,-17,?,10%,20%,-2
Cc1ccccc1C(=O)Oc1cccc2c(O)cccc12,6,-31%,?,-27%,5
O=C(Cc1ccc(F)cc1)Nc1nnc(-c2ccc(F)cc2)o1,?,?,1.4µM*,?,?
COc1ccc(-n2nnnc2C2(C)CCC(=O)N2Cc2ccccc2)cc1 (configuration not stated),1,/,/,/,4
COC(=O)/C=C1\SC(=NC(=O)c2ccc(-c3ccccc3)cc2)NC1=O,-3,8%,/,/,1
COc1ccc([C@@H]2CNC(=O)C2)cc1OC1CCCC1,/,/,2%,12%,/
S=c1[nH]c2ccccc2n1CCOc1ccccc1,-1,13%,2.8µM*,-15%[1.91 µM],-5
CCn1c(COc2cccc(C)c2)nnc1SCC(=O)CC(=O)Nc1ccccc1OC,-22,8%,?,10µM*,-2
